# Rows were chosen to be rich in hits. Some 8% of all compounds tested hit in one or more screens of this group.
# KB-3-1 cytotox – kills parental KB-3-1 adenocarcinoma cells; KB-3-1 viability, CellTiter-Glo ATP luminescence, 72 h; Potency, µM (series often up to 46.1 µM), hits mostly cytotoxic; 400,000 compounds, 1.4% hits; note: % is set by controls: 0 for no effect and ±100 for the full control effect; nearly all actives have a fitted effect of over 60% in size
#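 Here the drug-naive KB-3-1 line serves as comparator for MDR sub-line selectivity; cells received compound titrations, 72 h at 37 °C, then CellTiter-Glo readout.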
# HT1080NT lethal – kills 2HG-producing HT-1080-NT fibrosarcoma cells; HT-1080-NT fibrosarcoma viability, CellTiter-Glo ATP luminescence, 48 h; Potency, µM (titrated, usually from 46.1 µM), without a hit: at the highest dose activity, negative = less viability, actives largely listed as cytotoxic; 360,000 compounds, 1.6% hits; AID 686970;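 note: NT is the 2HG producing partner of a matched IDH1 knockdown line; 0% = DMSO-treated cells and -100% = media-only wells without cells; nearly all actives have a fitted effect of over 55% in size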
#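 A 48-hour cytotoxicity screen used HT-1080-NT cells plated 2 hours before compound delivery. ATP-based CellTiter-Glo luminescence measured viability, normalized to DMSO and no-cell controls.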
# MCF10A rerep – DNA re-replication induction in MCF 10a cells. MCF 10A DNA re-replication, Hoechst nuclear intensity, 48 h. Potency, µM (highest dose often 46.1 µM), for the others: at the top dose activity, positive = re-replication, most hits filed as activators. 350,000 compounds, 2.9% hits. AID 624296; note: % of control where 0% means no effect; nearly all actives have a fitted effect of over 50% in size
# KB-V1 MDR tox – kills drug-selected multidrug resistant KB-V1 cells | KB-V1 MDR cells viability, CellTiter-Glo, 72 h | Potency, µM (highest dose often 46.1 µM), hits mostly cytotoxic | 400,000 compounds, 3.4% hits | AID 1347076; note: % is set by controls: 0 for no effect and ±100 for the full control effect; nearly all actives have a fitted effect of over 60% in size
#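 Luminescent ATP read-out (CellTiter-Glo, 10 min) measures survival of drug-selected KB-V1 MDR cells after 72 h, 37 degrees C compound exposure. Medium: phenol-red-free DMEM, 10% FBS. Values from fitted concentration-response curves.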
# SW480 rerep – DNA re-replication induction in SW480 cells; Potency, µM (series often up to 46.1 µM), for inactives: top-dose re-replication activation, usual class: activators; SW480 DNA re-replication, Hoechst DNA content imaging, 48 h; AID 624297; 340,000 compounds, 1.8% hits; note: % of control where 0% means no effect; nearly all actives have a fitted effect of over 55% in size
#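 SW480 cells exposed to compounds for 48 hr at 37 C, 5% CO2, then Hoechst-stained 40 min. Nuclear DNA content imaged by fluorescence scanning (405 nm excitation, 500-530 nm emission); re-replication scored as increased high-intensity nuclei.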
# HT1080 IDH1KD tx – kills HT-1080 cells with IDH1 knockdown | HT-1080 IDH1 knockdown viability, ATP luminescence, 48 h | Potency, µM (titrated, usually from 46.1 µM), for inactives: at the top dose activity, negative = toxicity, most hits filed as cytotoxic | 360,000 compounds, 2% hits | AID 686971;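 note: 0% = DMSO wells and -100% = cell-free medium wells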
#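 In this qHTS, HT-1080 cells depleted of IDH1 are exposed for 48 h at 37 °C to compound titrations. Toxicity is scored from CellTiter-Glo luminescence, with DMSO as full viability and medium alone as none.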
# * marks the source's active call; other numbers are inactive results; i = inactive; ? = inconclusive; / = no result given; [ ] = another dose, or the depositor's remark. Calls come from the whole dose curve; as a rule, active = well fitted curve in the direction sought with a large enough effect; inconclusive = small, poorly fitted or top-dose-only effect, or another doubt; inactive = no such curve, though single readings can be large; an effect the other way counts as inactive or inconclusive. Potency is the fitted concentration of half-maximal effect.
SMILES,KB-3-1 cytotox,HT1080NT lethal,MCF10A rerep,KB-V1 MDR tox,SW480 rerep,HT1080 IDH1KD tx
CCOc1ccc(N(C)S(=O)(=O)c2ccc(-c3cc(C)no3)s2)cc1,5.8µM*,12µM*,4.6µM*,?,9.2µM*,7.3µM*
CN(C)C(=O)c1ccc(N=Nc2c(O)c3ccccc3[nH]c2=O)cc1,i,5.8µM*,12%,?,?,6.5µM*
CN1C(=O)Cc2cc(S(=O)(=O)NCc3ccccc3Cl)ccc21,i,/,/,i,/,/
Nc1nc(-c2ccccc2)cn1N,i,23%,-7%,i,-7%,14%
COc1ccc(C2CC(c3ccccc3)=NN2c2ccc(N)cc2)cc1 (stereo not given),?,?,16µM*,21µM*,23µM*,?
CCc1noc(C)c1C(=O)Nc1nc2ccc(F)cc2s1,i,-10%,?,i,-387%,-14%
Cc1cc(C)c(C(=O)OCc2csc(CC(=O)Nc3ccccc3C)n2)c(C)c1,i,-5%,0%,i,10%,-4%
Clc1ccc2nc(SCc3nnc(-c4ccccc4)o3)[nH]c2c1,i,-14%,4%,16µM*,6%,2%
CN1CCN(NC(=O)c2cccc(S(=O)(=O)N3CCCCCC3)c2)CC1,i,5%,-1%,i,-23%,-4%
CCc1cccc(NC(=O)Cn2c(=O)n(-c3cccc(Cl)c3)c(=O)c3c2c2cc(C)ccc2n3C)c1,i,/,/,i,/,/
CC(Nc1nc(N2CCNCC2)nc2ccccc12)c1ccccc1 (stereo not given),i,?,46%,i,13%,15µM*
O=[N+]([O-])c1cc(Cl)c(O)c2ncccc12,7.3µM*,-26%,?,i,10µM*,?
CCN(CC(=O)Nc1c(C(=O)OC)[nH]c2ccc(C)cc12)c1ccc2c(c1)OCO2,i,1%,?,7.3µM*,13%,0%
CCOC(=O)C1CCN(CCCSc2ccccc2)CC1,i,4%,9%,?,2%,1%
Cc1cccc(N/C(N)=N/c2nc(CSc3ccc(Cl)cc3)cc(=O)[nH]2)c1,i,0%,3.7µM*,i,?,-3%
COc1ccc(C(=O)NCc2ccc(N3CCN(C(=O)OC(C)(C)C)CC3)cc2)cc1,?,3%,23%,0.73µM*,8%,-11%
CCOC(=O)N1CCN(C(=O)c2ccc(N(Cc3ccc(C)cc3)S(C)(=O)=O)cc2)CC1,i,3%,-3%,18µM*,7%,1%
COc1ccccc1C(CNC(=O)c1ccc(OCc2c(C)noc2C)cc1)N1CCCC1 (stereo not given),?,-8%,?,?,-18%,-2%
CN(C)c1ccc(/C=C/c2cc3ccccc3cn2)cc1,1.5µM*,/,/,i,/,/
Cc1ccc(-c2noc(CN(C(=O)Cc3ccccc3)C(C)C)n2)cc1,i,-16%,0%,23µM*,3%,-30%
CCCCCNC(=O)C1CC(=O)OC12CCCCC2 (stereo not given),i,8%,-18%,i,-9%,11%
CNc1cncc(-c2cc(OC)ccc2OC)n1,i,-9%,/,i,/,-1%
Nc1nonc1-c1nc2ccccc2n1Cc1c(Cl)cccc1Cl,i,/,/,?,/,/
Cc1ccc(/C=C/c2onc(C)c2S(=O)(=O)N2CCC(C(=O)Nc3ccccc3C(F)(F)F)CC2)cc1,i,/,/,?,/,/
O=C(Cc1cccc2ccccc12)NO,/,0%,/,/,/,8%
SMILES,KB-3-1 cytotox,HT1080NT lethal,MCF10A rerep,KB-V1 MDR tox,SW480 rerep,HT1080 IDH1KD tx
CC1(C)NC(=O)N(CCCCOc2ccc3ccccc3c2Cl)C1=O,?,?,?,21µM*,4%,10µM*
c1ccc2[nH]c(-c3cscn3)nc2c1,i,3%,2%,i,7%,2%
CCN(C(=O)c1cccc(Br)c1)c1ccccc1,i,-7%,2%,i,-2%,-2%
Cc1ccc(S(=O)(=O)N(Cc2ccc(Cl)cc2)c2ccccc2C(=O)NCc2ccco2)cc1,i,-5%,?,18µM*,?,-17%
Cc1nc(C)n(CC(C)C(=O)N2CCN(S(=O)(=O)c3ccccc3)CC2)n1 (stereo not given),i,2%,-1%,i,-41%,-12%
Cc1c(/C=N/NC(N)=O)c2ccccn2c1C(=O)c1ccc(F)cc1,i,-15%,19%,18µM*,-4%,-28%
Cc1ccc(-c2nnc(Nc3ccc(OCC(N)=O)cc3)c3ccccc23)cc1S(=O)(=O)N(C)C,?,/,/,i,/,/
Cc1nc2c3cc(Cl)ccc3n(CCN3CCOCC3)c2s1,?,23µM*,?,?,?,21µM*
CC(C)N1CCN(c2cccc(Nc3nn4c(=O)c5ccccc5nc4s3)c2)CC1,i,/,/,i,/,/
O=S1(=O)N=C(Oc2cccc(-c3ccccc3)c2)c2ccccc21,i,/,/,i,/,/
Cc1cccc(NC(=O)c2ccc(N3CCOCC3)c([N+](=O)[O-])c2)n1,i,6%,2%,?,-16%,6%

# Bioassay records as filed in PubChem.
